Among the data in the supplement of paper PMC6555819 are PBM binding z-score values, retold here.

This test relates to VDR:RXRa (NR concentration 270 nM, RXRa partner concentration 90 nM). Put plainly: PBM binding z-score (relative to random genomic background probes); higher = stronger binding; sequences stand for … in GC…GCGATTGACAGCGTAGAATGAAGG
On the procedure: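 Protein-binding microarray (Agilent 4x180K custom design, double-stranded 60-nt probes: 5' GC cap, 34-nt variable region, 24-nt constant primer region; full probe sequence given). Purified or IVT nuclear receptor:RXRα heterodimers (3:1 NR:RXRα, mostly 270:90 nM) or homodimers were incubated for 1 h in PBS with 2% milk and no ligand, then detected with Alexa488 antibodies. Fluorescence from o1-orientation probes (~5 replicates averaged) was converted to z-scores against 500 random hg19 background probes. Variable regions are seed direct-repeat (DR0–DR5) sites, all their single-nucleotide variants and half-site ablations.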
The sequence ATATCTAGGTAAAGTTCAGTGAAAGATCGATAGA came in with a PBM binding z-score of 1.53.

CCTACTGGGCCGAAGGTCATTGATTCCAATGCTC had a PBM binding z-score of 2.51.

On to TCTCTTAGTTGATTAGGGCAACCGAAACAGCGGA, for which the PBM binding z-score is 0.558.

The sequence GCTTGTAGATCAAGGTTAACAAAGACTAAGCTAA registered a PBM binding z-score of 0.333.

Take AATACAGGTTCATCGTAGGCCAGAGTACGCACAG: the PBM binding z-score was determined as 4.6.

As to ACAGACAGGTGATGAAGGTTACTCAGGCTATCAT, the PBM binding z-score amounted to 1.64.

Sequence ATCTCTAGGTGAAGTTCAGTGAAAGATCGATAGA had a PBM binding z-score of 0.563.

As for CTCGAAAGGTCGGTTGAGGTGAGCATACGGATAA, the PBM binding z-score turned out to be 2.26.

In the case of ATATGTTGGTTAGCTGGGGTCATTCAGACTAGGC, the PBM binding z-score is 5.16.

As for CCGAGTAGGCTATGGGGCATTCAGGCAACGGTGA, the PBM binding z-score is -0.947.

Regarding GTAGACAGGTGAAACGCAGGTAACTCAGGGTGGC, the PBM binding z-score is -0.214.

Take CGTCCAAGGTCAAAGCTAGGTCAGTGAAAGCATT: the PBM binding z-score turned out to be 5.25.

In the case of CAAACTAGGTCAAGAGGTCAAAGACCGCTTCCCG, the PBM binding z-score came to 5.93.

As to AGTCAAAGTTCACTAGGTAAGGTAAGATTCAGCT, the PBM binding z-score is 3.96.

CCGACTGGGGCAAAGGTTACAATACTCAGTACGA yielded a PBM binding z-score of 1.71.

Take TCGAGTAGGTTAACAATGGGGCATTCAGCTTTCT: the PBM binding z-score stood at 0.406.

CGTCCCAGGTCAGCAGGTCAGTGAAAGCGACGTG showed a PBM binding z-score of 2.54.

As for CGAACTAGGTCATTGACAGGACAGTAAATAGTAA, the PBM binding z-score came out at 2.34.

GGAGCGAGGGCAAAGTTGATAGCATCTGTCGACG displayed a PBM binding z-score of 0.834.

In turn, AGAATAAGGTTATTAAGATCAGGGAATTGCGGTC registered a PBM binding z-score of 1.95.

As for TCGAGGAGGTTAGGGGCATTCAGAATGGCGTCGA, the PBM binding z-score was 1.03.

The sequence AGGATGAGGTTATTAAGATCAGGGAATTGCGGTC returned a PBM binding z-score of 2.66.

For CCTCCTGGGCCAAGGTCATTGATCAGTCAAAGCA, the PBM binding z-score came out at 2.91.

For the sequence AGTCAAAGTTCACCTAGGTAACGTAAGATATGCT, the PBM binding z-score is 4.74.

Consider GCAAACAGGTGAAACGCAGGTAACTCAGGGTGGC, for which the PBM binding z-score was -0.424.

In turn, GCTGCTATGTCAACTGATGGTCAGCTAAAGCTCG returned a PBM binding z-score of -0.38.

Sequence GCGATTAGTTGAAAGGGCAACCGAATGATTCTCG returned a PBM binding z-score of 0.316.

For CCTACTTGGCCATTCAGAGGTCATTGATCATATG, the PBM binding z-score is 4.04.

Regarding ATCTCTAGGTAAAAGTTCAATGAATCCCGAGGAT, the PBM binding z-score amounted to 2.25.

The sequence ATCTCTAGGTATAGTTCAGTGAAAGATCGATAGA had a PBM binding z-score of 1.04.

For GATACAGGGTCAGCTATAGGCCAGAGTATGGAAA, the PBM binding z-score was determined as 2.46.

CATAAAGGGTCAGCTAGGCCAGAGTAGGGACGGC: the PBM binding z-score turned out to be 4.05.

Regarding TCGAGTAGGTTCGTCGGGGCATTCAGCCAACATA, the PBM binding z-score worked out at 1.79.

As to AGAATGAGGGTATTAAGATCAGGGAATTGCGGTC, the PBM binding z-score was determined as 0.128.

For AGTCACAGTTCACTAGGTAACGTAAGATTCAGCT, the PBM binding z-score was 1.81.

As for ATCTCTAGGTAAGACTCAGTTCGGTGAAGAACGC, the PBM binding z-score turned out to be 0.216.

Turning to ATACCAAGGTGATCGTGAGGTCGTTGACACTAAC, the PBM binding z-score was determined as 3.35.

For ACTAGTTGGTCAGCTGAGGTCACTCACAATTCGG, the PBM binding z-score was 3.95.

Take ACAGACCGGTGATGAAGGTAACTCAGGCTATCAT: the PBM binding z-score is -0.216.

For the sequence CCAGACAAGTGAAAGGTAACTCAGTCTGGTACGC, the PBM binding z-score came out at 0.274.
